In PubChem BioAssay AID1987 (The Scripps Research Institute Molecular Screening Center, 2009):
The campaign covered roughly 320,000 compounds. About 560 (0.17%) were called active.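 How the source made its calls: active means inhibition above the campaign's mean inhibition across all tested compounds plus 3 SD (cut at about 9.5% in these data); inactive means the rest.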 The full list was thinned out, with actives kept by preference.

What follows are compounds tested against Serine/threonine-protein phosphatase 5 (Homo sapiens) (UniProt P53041) (assay: inhibition of human PP5 catalytic activity – biochemical, fluorescence, primary screen (AID 1987;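 further: 0% = DMSO only and 100% = 100 µM cantharidin control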)). Conditions: purified PP5c, OMFP substrate fluorescence; at 6.7 µM; hits give high values.
Serine/threonine-protein phosphatase 5 (Homo sapiens), sequence (P53041 whole entry, looked up): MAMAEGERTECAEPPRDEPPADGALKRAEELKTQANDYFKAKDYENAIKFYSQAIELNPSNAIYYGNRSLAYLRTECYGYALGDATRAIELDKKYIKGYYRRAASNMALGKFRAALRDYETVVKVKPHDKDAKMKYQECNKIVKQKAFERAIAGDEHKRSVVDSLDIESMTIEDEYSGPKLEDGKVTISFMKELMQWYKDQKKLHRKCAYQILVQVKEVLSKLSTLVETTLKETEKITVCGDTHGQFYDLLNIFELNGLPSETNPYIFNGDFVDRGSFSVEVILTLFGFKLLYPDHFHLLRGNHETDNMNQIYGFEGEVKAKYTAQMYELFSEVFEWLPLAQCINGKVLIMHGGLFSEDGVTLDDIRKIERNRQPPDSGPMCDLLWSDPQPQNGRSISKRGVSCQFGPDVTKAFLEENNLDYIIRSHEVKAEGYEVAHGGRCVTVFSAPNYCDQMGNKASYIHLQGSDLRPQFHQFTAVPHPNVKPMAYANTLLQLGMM

inhibition, active:
Cc1nc(NC(CC(C)C)C(=O)O)c2nc(C)oc2n1 (stereo not given) 11.7%
O=C(O)c1n[nH]nc1-c1ccccc1 50.7%
COc1ccc(OC)c(C(=O)c2ccc(C(=O)O)cc2)c1 10.3%
CN(C)c1nc(N)nc(CSc2nnnn2-c2cccc3ccccc23)n1 11.6%
CCOC(=O)Nc1ccc2c(c1)N(C(=O)CN1CCN3CCCC3C1)c1ccccc1CC2 (stereo not given) 10.7%
Cc1sc(NC(=O)C2C3CCC(O3)C2C(=O)O)c(C(=O)OC(C)C)c1-c1ccc(Cl)cc1 (stereo not given) 15.1%
O=c1ccc2c(-c3ccccc3S(=O)(=O)O)c3ccc(O)c(O)c3oc-2c1O 9.92%
COc1ccc(NC(=O)C2C3CCC(O3)C2C(=O)O)cc1OC (stereo not given) 76.2%
COCCN1C=C2C(=O)C(C)(OC(=O)C3CCCC3)C(=O)C=C2C=C1c1ccsc1 (stereo not given) 11.1%
Oc1c(C(c2ccccn2)N2CCOCC2)ccc2cccnc12 (stereo not given) 11.2%
COc1cc(/C=C2/SC(=S)N(Cc3ccccc3)C2=O)cc(OC)c1O 10.8%
CCC(=C/c1sc2ccc3ccccc3c2[n+]1C)/C=C1\Sc2ccc3ccccc3c2N1C 13%

inhibition, inactive:
CCC(C(=O)NCCC(C)C)N(Cc1ccccc1Cl)C(=O)c1snc(C(N)=O)c1N (stereo not given) -2.16%
CCC(C(=O)Nc1ncccn1)(C(F)(F)F)C(F)(F)F -2.46%
COc1ccccc1NS(=O)(=O)c1ccc(C)c(C(=O)NCC(c2ccco2)N(C)C)c1 (stereo not given) -1.06%
CCC(C)Sc1nc(C)nc2c1c(=O)n(C)c(=O)n2C (stereo not given) 2.18%
Cc1cccc(N(C)C(=O)CN2C(=O)COc3ccc(S(=O)(=O)N4CCCCCC4)cc32)c1 5.32%
COc1ccc(/C=C2\SC(=S)N(CCC(=O)Nc3cccc(C(=O)O)c3)C2=O)cc1OC 0.86%
COc1ccc(NC(=O)CSc2nncc(=O)n2N)cc1OC 2.92%
Cc1cccn2cc(-c3cccc(S(=O)(=O)N4CCCCC4)c3)nc12 0.22%
CC(C)OC(=O)c1c(NC(=O)c2ccco2)sc2c1CCCC2 1.48%
O=C(O)c1cc(S(=O)(=O)Nc2ccc3cn[nH]c3c2)ccc1Br 4.94%
Cc1cccc(CCNC(=O)Cn2ncc3c([nH]c4ccc(C)cc43)c2=O)c1 -2.46%
O=C(O)c1ccc(S(=O)(=O)N2CCC(Cc3ccccc3)CC2)cc1 -3.11%
COc1ccc(CCNC(=S)NC(=O)/C=C/c2ccc(C)cc2)cc1OC 1.62%
Cc1cccc(S(=O)(=O)N2CN(CC3CCCO3)c3nc4ccccc4nc32)c1 (stereo not given) 3.91%
CCN(C(=O)COc1ccc(C(=O)c2ccccc2)cc1)c1ccccc1 0.04%
COc1cccc(NC(=S)C(C#N)=C2N(C)c3ccccc3N2C)c1 3.32%
Cc1ccccc1C(=O)NCC(c1ccco1)N1CCc2ccccc21 (stereo not given) -0.08%
Cc1ccc(-n2nc(-c3ccco3)cc2C(=O)NCc2cccnc2)cc1 2.97%
CCOC(=O)C1=C(CC)OC(N)=C(C#N)C1c1ccc(F)cc1F (stereo not given) -1.28%
Cc1cc(Cl)ccc1OCCCC(=O)NCc1ccccn1 1.77%
CC1CCCC(C)N1C(=O)COC(=O)COc1ccccc1C#N (stereo not given) -0.87%
COC(=O)c1cc(NC(=O)C2C3C=CC(C3)C2C(=O)O)cc(C(=O)OC)c1 (stereo not given) 1.39%
COc1cccc(CNC(=O)CCC2CCCN(C(=O)c3cc(C)[nH]n3)C2)c1 (stereo not given) -3.1%
COC(=O)C1(C)CC1(c1ccccc1)c1ccccc1 (stereo not given) 3.86%
Cc1c(CCC(=O)N[C@@H](CC(C)C)C(=O)O)c(=O)oc2c(C)c3oc4c(c3cc12)CCCC4 -1.14%
Cn1ccnc1SCC(=O)Nc1ccc2c(c1)OCCO2 2.87%
O=C(NCCCN1CCCCCC1)C1CC(=O)N(C2CCCC2)C1 (stereo not given) 0.05%
Cc1cc(C(=O)COc2ccc(Br)cc2F)c(C)n1C1CC1 -1.78%
COc1ccc(N(CC(=O)NC2CCCC2)C(=O)CS(=O)CC(=O)Nc2ccc3c(c2)OCO3)cc1 (stereo not given) 0.8%
COc1cccc(NC(=O)Nc2nnc(N3CCCCC3C)s2)c1 (stereo not given) 3.58%
COc1ccccc1NC(=O)COC(=O)COc1ccccc1F 2.17%
O=C1C(C=NCC2CCCO2)=C(O)c2ccccc21 (stereo not given) 2.92%
COc1ccc(CNC(=O)C2(CC3CC(c4ccccc4)=NO3)CCN(C(=O)c3cccc(O)c3)CC2)cc1 (stereo not given) 0.71%
COc1ccc(C(=O)NCc2ccc(C)cc2)cc1S(=O)(=O)N1CCCC1 -1.31%
O=S1(=O)N=C(N(CCO)/N=C/c2ccccc2F)c2ccccc21 -2.75%
CC(C)COC(=O)c1ccc(NC(=O)C2C3C=CC(C3)C2C(=O)O)cc1 (stereo not given) 1.86%
Cn1c(CC(=O)Nc2ccc(F)cc2)nnc1SCC(=O)NC1CCCCC1 1.34%
O=Cc1c(Nc2ccccc2Cl)nc2ccccn2c1=O -0.13%
CCN(CC)C(=O)CSc1nnc(CNc2ccc(F)cc2)n1Cc1ccco1 3.87%
COCCOC1CCN(C(=O)c2ccc(OC)c(OC3CCN(C(C)C)CC3)c2)CC1 0.82%
COC(=O)CCCC1=CC2=CC(=O)C(C)(OC(=O)c3cccs3)C(=O)C2=CN1CC1CC1 (stereo not given) 5.3%
CCCN(CCC)S(=O)(=O)c1ccc(C(=O)N2CC3CCC(CC3)C2)cc1 2.42%
O=C(N=C1SC2CS(=O)(=O)CC2N1c1cc(Cl)ccc1Cl)C1CC1 (stereo not given) -1.21%
CC(C)(C)C(=O)NNC(=O)c1ccc(Oc2cc(Cl)cc(Cl)c2)o1 -2.8%
COc1ccc(/C=C2\SC(=S)N(CCCC(=O)NC3CCCC3)C2=O)cc1OC -4.92%
O=C1[C@H]2[C@@H](c3ccc(Cl)cc3)N3C(=O)N(c4cccc(F)c4)C(=O)[C@@]3(Cc3ccccc3)[C@H]2C(=O)N1C1CCCCC1 2.69%
COc1ccc(S(=O)(=O)NNC(=O)Nc2ccc(C)cc2)c(OC)c1 0.5%
O=C(Nc1ccccc1F)C1C2C=CC3(O2)C1C(=O)N(c1cccnc1)C3C(=O)NC1CCCCC1 (stereo not given) 2.73%
CCCCN(CCCC)CCCNC(=O)CN1C(=O)COc2ccc(S(=O)(=O)N3CCC(C)CC3)cc21 -1.56%
CC(=O)c1c(C)[nH]c(C(=O)Nc2cc(S(=O)(=O)N(C)C)ccc2C)c1C 3.8%
CCc1c(O)nc(SCC(=O)Nc2ccccc2)n(C(C)CC)c1=O (stereo not given) 4.45%
CNc1nc(-c2ccccc2)cc(-c2ccccc2)n1 3.18%
COCCNC(=O)c1ccc2c(c1)ncn2-c1ccc(C)c(Cl)c1 -2.87%
CC1(OC(=O)C2CCCC2)C(=O)C=C2C=C(c3ccc(C#N)cc3)OC=C2C1=O (stereo not given) -1.54%
CC1(C)O[C@@H]2[C@H](O1)[C@@H](COS(=O)(=O)O)O[C@H]2n1cnc2c(=O)[nH]cnc21 0.9%
Cn1c(=O)c2sccc2n(Cc2ccc(Br)cc2)c1=O 3.16%
CCOC(=O)c1c(NC(=O)C2CCN(S(=O)(=O)c3ccc(Cl)cc3)CC2)sc2c1CCCC2 0.34%
CCn1nnc(NC(=O)c2cc(Cl)c(OC)c(Cl)c2)n1 0.92%
O=C1Oc2ccccc2C(=O)/C1=C/c1ccccc1O 4.64%
CN(c1ccc(OCC(=O)O)cc1)S(=O)(=O)c1ccc2ccccc2c1 1%
CC(C(=O)c1ccc(-c2ccccc2)cc1)[n+]1cccc(Br)c1 (stereo not given) 0.21%
Cc1nc(CNS(=O)(=O)c2cc([N+](=O)[O-])ccc2C)cs1 -0.47%
CCOC(=O)Nc1ccc2c(c1)N(C(=O)CCN1CCN(CCO)CC1)c1ccccc1CC2 2.46%
COc1ccccc1C(=O)NCCC(=O)N(C)Cc1cccnc1 0.46%
COCCN(C(=O)COC(=O)Cc1cccc(OC)c1)c1c(N)n(Cc2ccccc2)c(=O)[nH]c1=O -0.76%
O=Cc1cn(-c2ccccc2)nc1-c1ccccn1 0.89%
COC(=O)c1ccccc1NC(=O)CSc1n[nH]c(-c2ccncc2)n1 2.98%
COc1ccc(OC)c(C(=O)c2coc3ccc(OC)cc23)c1 3.44%
COc1cc(C(=O)Nn2c(O)c(C3=c4ccccc4=NC3=O)sc2=S)ccc1O -1.88%
CCCn1c(C)cc(/C=C(\C#N)C(=O)OCC(=O)Nc2cc(OC)c(OC)c(OC)c2)c1C 0.54%
Cc1ccc(NC2=NC(c3ccccc3)n3c(nc(C)cc3=O)N2)cc1 (stereo not given) 0.48%
CC(C)Cn1cnc2c1c(=O)n(CC(=O)NN)c(=O)n2Cc1ccccc1 1.33%
C[C@H]1[C@H]2c3nc4ccccc4n3C[C@H]1ON2C1CCCCC1 -1.65%
COc1ccc(NC(=S)SC)cc1OC 3.15%
CSCc1ccc(C(=O)Nc2cc(C)cc(C)c2)cc1 -1.23%
Cc1ccc(CCN2CC(C(=O)O)CC2=O)cc1 (stereo not given) 5.13%
CCNC(=O)c1sccc1-n1cccc1 0.46%
CN(C(=O)Nc1ccc(Cl)cc1)n1cnc2ccccc2c1=O -2.44%
